# In PubChem BioAssay (EPA / NIEHS):
# Records with an inconclusive call do not appear. Calls of active or inactive are those of the source. How the source made its calls: active means hit-call score of the fitted dose curve at least 0.9, where 1 is the maximum; inconclusive means response in the unintended direction; inactive means score below 0.9.
# Assay: CLD_ACTIN_6hr: CellzDirect (CLD) Gene Expression Assay for Baseline Control (Actin) at 6 hours (AID 2283676)
# Description: CLD_6hr is a cell-based, multiplexed-readout assay that uses hepatocyte, a human liver primary cell, with measurements taken at 6 hours after chemical dosing in a 96-well plate.CLD_ACTIN_6hr is one of 16 assay component(s) measured or calculated from the CLD_6hr assay. It is designed to make measurements of mRNA induction, a form of inducible reporter, as detected with chemiluminescence signals by Quantitative Nuclease Protection Assay (qNPA) technology.Data from the assay component CLD_ACTIN_6hr was analyzed at the endpoint, CLD_ACTIN_6hr, in the positive analysis fitting direction relative to DMSO as the negative control and baseline of activity. Using a type of inducible reporter, gain-of-signal activity can be used to understand changes in the reporter gene as they relate to the gene ACTA1. Furthermore, this assay endpoint can be referred to as a secondary readout, because this assay has produced multiple assay endpoints where this one serves a background control function. To generalize the intended target to other relatable targets, this assay endpoint is annotated to the background measurement intended target family, where subfamily is baseline control.
# Human hepatocyte cultures were treated daily for two consecutive days with fresh dosing solutions containing appropriate concentrations of the 320 ToxCast chemicals (chemical identities were blinded to CellzDirect and other ToxCast collaborators), vehicle control (0.2% DMSO), and positive control inducers as summarized in Table 1. Due to the large number of treatment groups and chemicals examined, the ToxCast chemicals were divided into two groups (spanning two independent cultures of hepatocytes from separate donor preparations (Hu778: ToxCast plates 1 and 2; Hu776: ToxCast plates 3 and 4). Each preparation of human hepatocyte cultures was treated with respective vehicle control, medium only control, set of six positive controls/reference chemicals for the five hepatic receptor pathways, and a subset of eight of the ToxCast chemicals (indoxacarb, pyrithiobac-sodium, norflurazon, cyhalofop-butyl, methomyl, thiram, acetochlor, and propiconazole). These replicate data, coupled with internal replicates designed within the blinded ToxCast chemical library, provided additional data to evaluate interindividual differences between hepatocyte preparations and their potential impact on chemical profiles.Cell morphology and integrity were evaluated using phase-contrast microscopy as an indicator of hepatocyte cell health (Tyson & Green, 1987). Cultures for each treatment group (i.e., media, vehicle [0.2% DMSO], positive control inducers [multiple concentrations], and the ToxCast chemicals [multiple concentrations]) were observed and cell morphology was assessed relative to vehicle control cultures at each harvest time point (0, 6, 24, or 48 h). […] Images were evaluated at the conclusion of the study to assess changes in cell integrity and account for the effects of chemical exposure on uncharacteristic changes in concentration-dependent gene expression profiles. The results from these determinations of apparent cytotoxicity were annotated (yes/no) alongside the corresponding qNPA data for reference.At the conclusion of each treatment period, hepatocyte cultures (96-well) were washed with 1 volume of HBSS, lysed by addition of 25 ul ArrayPlate lysis buffer (HTG, Tucson, AZ), and 70 ul/well of Denaturation Oil, denatured by incubation at 95C for 10 min, and frozen at approximately -70C until analysis by nuclease protection assay (qNPA) (Roberts et al., 2007). For qNPA analysis, cell lysates were thawed at 50C for approximately 30 min, qNPA probes were added, and samples were incubated at 95C for 10 min to begin the detection process by denaturing the target RNA, dissociating the duplexes and secondary structure hybridization. At the conclusion of the hybridization period, S1 nuclease reagent was added to each sample to digest all nonprotected nucleotides at 50C for 60-90 min. […]
row,SMILES,outcome
1,O=C(O)C1(C(=O)Nc2ccc(Cl)cc2Cl)CC1,inactive
2,COC(=O)c1cccc(C)c1S(=O)(=O)NC(=O)Nc1nc(OCC(F)(F)F)nc(N(C)C)n1,inactive
3,CC1(C)C(C=C(Cl)Cl)C1C(=O)OCc1cccc(Oc2ccccc2)c1 (stereo unspecified),inactive
4,CCCCCCC(C)OC(=O)COc1nc(F)c(Cl)c(N)c1Cl (stereo unspecified),inactive
5,CC(C)(C)[C@@H](O)[C@@H](Cc1ccc(Cl)cc1)n1cncn1,inactive
6,CCCN(CCC)C(=O)SCC,inactive
7,CCCN(CCC)c1c([N+](=O)[O-])cc(C(F)(F)F)c(N)c1[N+](=O)[O-],inactive
8,CCN(CC)C(=O)c1cccc(C)c1,inactive
9,Cc1nn(C)c(Oc2ccccc2)c1C=NOCc1ccc(C(=O)OC(C)(C)C)cc1,inactive
10,CCOC(=O)C(C)Oc1ccc(Oc2nc3ccc(Cl)cc3o2)cc1 (stereo unspecified),inactive
11,N#CSCSc1nc2ccccc2s1,inactive
12,O=C(Nc1ccc([N+](=O)[O-])cc1Cl)c1cc(Cl)ccc1O,inactive
13,C=CCOC(Cn1ccnc1)c1ccc(Cl)cc1Cl (stereo unspecified),inactive
14,CCCOC(=O)NCCCN(C)C,inactive
15,CCCCOC(=O)[C@@H](C)Oc1ccc(Oc2ccc(C(F)(F)F)cn2)cc1,inactive
16,CCOC(=O)NCCOc1ccc(Oc2ccccc2)cc1,inactive
17,COc1nc(C)nc(NC(=O)NS(=O)(=O)c2ccccc2OCCCl)n1,inactive
18,CCOC(=O)[C@H](C)Oc1ccc(Oc2nc3ccc(Cl)cc3o2)cc1,inactive

row,SMILES,outcome
1,C#CCOC(=O)[C@@H](C)Oc1ccc(Oc2ncc(Cl)cc2F)cc1,inactive
2,COc1c(Cl)ccc(Cl)c1C(=O)O,inactive
3,COC(=O)c1ccccc1S(=O)(=O)NC(=O)Nc1nc(OC(F)F)cc(OC(F)F)n1,inactive
4,S=C([S-])NCCNC(=S)[S-].[Mn+2],inactive
5,COC(=O)c1c(Cl)nn(C)c1S(=O)(=O)NC(=O)Nc1nc(OC)cc(OC)n1,inactive
6,COC(=O)c1ccc(CNS(C)(=O)=O)cc1S(=O)(=O)NC(=O)Nc1nc(OC)cc(OC)n1,inactive
7,CCCCC(CC)CN1C(=O)C2C3C=CC(C3)C2C1=O (stereo unspecified),inactive
8,CCCOC(=O)c1ccc(C(=O)OCCC)nc1,inactive
9,CC(C)(c1ccc(O)cc1)c1ccc(O)cc1,inactive
10,c1ccc2[nH]c(-c3cscn3)nc2c1,inactive
11,COCCO,inactive
12,CCOC(=O)C(C)Oc1ccc(Oc2cnc3cc(Cl)ccc3n2)cc1 (stereo unspecified),inactive
13,COC(=O)c1ccccc1C(=O)O,inactive
14,Oc1ccc(C(c2ccc(O)cc2)C(Cl)(Cl)Cl)cc1,inactive
15,CSC(=O)c1cccc2nnsc12,inactive
16,COC(=O)c1ccc(I)cc1S(=O)(=O)NC(=O)Nc1nc(C)nc(OC)n1,inactive
17,CCSC(=O)N(CC(C)C)CC(C)C,inactive
18,CCC(C)OC(=O)N1CCCCC1CCO (stereo unspecified),inactive
